# A3A deaminase: inhibitors of human APOBEC3A DNA deaminase; P31941; AID 493011; recombinant A3A, FAM/TAMRA ssDNA deamination fluorescence; inhibition, % at 20 µM; 330,000 compounds, 0.41% hits;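 active means at least 40% inhibition at 20 µM here, with at most 30% in a related deaminase screen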
# Target sequence (P31941 whole entry, looked up): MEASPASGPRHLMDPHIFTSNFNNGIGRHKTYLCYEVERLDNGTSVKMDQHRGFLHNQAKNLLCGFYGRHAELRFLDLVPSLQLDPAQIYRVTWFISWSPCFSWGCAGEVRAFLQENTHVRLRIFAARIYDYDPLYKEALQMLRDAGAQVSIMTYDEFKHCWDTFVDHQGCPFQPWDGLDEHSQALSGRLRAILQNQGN
# LANA-H2B inh: blocks KSHV LANA binding to histone H2A/H2B. Q9QR71. 320,000 compounds, 0.6% hits. inhibition, % (concentration not given with the values). cell-free LANA-H2A/H2B peptide, fluorescence polarization; in the data active means inhibition mostly above about 10%, no sharp cut-off; inactive means mostly below about 6.7%
# HDAC3 inh: human HDAC3 inhibition; inhibition, % at 8.3 µM; 320,000 compounds, 0.15% hits; O15379; recombinant HDAC3, fluorogenic peptide/trypsin coupled, fluorescence; in the data active means inhibition above about 26%, passing the limit was not always enough; inconclusive means no clear call, values can overlap the other calls
# A3G deaminase: APOBEC3G (human) deaminase inhibition; inhibition, % at 20 µM; AID 493012; 330,000 compounds, 0.28% hits; recombinant A3G, ssDNA deamination FAM/TAMRA fluorescence; Q9HC16;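 active means inhibition of at least 40% at 20 µM, with no more than 30% in the related APOBEC3A deaminase screen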
# A3G conf: confirmation of human APOBEC3G DNA deaminase inhibitors | inhibition, % at 20 µM | 890 compounds, 72% hits | recombinant A3G ssDNA deaminase, UDG/FAM-TAMRA fluorescence | shares compounds with A3G deaminase;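 active means inhibition reaching a set limit in any replicate at 20 µM, the limit being 80% of the first screen's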
# UDG ctr A3G: inhibits E. coli UDG, flagging false APOBEC3G inhibitors | shares compounds with A3G deaminase | UDG counterscreen, FAM/TAMRA oligo fluorescence | inhibition, % at 20 µM | 710 tested, under 10 active | AID 504715;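 active means compounds giving 40% or more inhibition at 20 µM in any one of the three replicates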;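 further: inhibitors lower the FAM signal released by uracil excision and alkaline cleavage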
# Target sequence (P12295 whole entry, looked up): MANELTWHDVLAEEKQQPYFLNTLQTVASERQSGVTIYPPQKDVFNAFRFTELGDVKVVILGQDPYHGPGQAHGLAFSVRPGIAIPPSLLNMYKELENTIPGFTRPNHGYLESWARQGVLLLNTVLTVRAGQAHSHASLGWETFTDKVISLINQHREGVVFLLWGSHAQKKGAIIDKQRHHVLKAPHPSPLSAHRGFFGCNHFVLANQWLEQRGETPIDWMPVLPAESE
# Hits are given with their value; i = inactive; ? = inconclusive; nt = not tested or not shown. Shown are actives, neighbours in structure and some others; about 1.4% of the full set was active somewhere.
SMILES,A3A deaminase,LANA-H2B inh,HDAC3 inh,A3G deaminase,A3G conf,UDG ctr A3G
O=C(Nc1cccc(/C=C/c2ccccn2)c1)c1ccc(-n2cncn2)c([N+](=O)[O-])c1,i,i,i,i,nt,nt
Cc1ccc2c(c1)N(C(=O)CCC(=O)Nc1ccccc1Cl)CC(C)O2 (stereo not given),i,i,nt,i,nt,nt
CC(C)CSc1n[nH]c(=S)s1,i,i,i,42.1,90.5,i
Cc1cccc(C(=O)Nc2ccccc2C(=O)NCc2ccco2)c1,i,i,i,i,nt,nt
COc1ccc(C(=S)N2CCN(c3ccccc3Cl)CC2)cc1OC,i,i,i,i,nt,nt
CC(=O)N1CC=C2C(C#N)=C(N)C(C#N)(C#N)C(CCc3ccccc3)C2C1 (stereo not given),i,i,i,i,nt,nt
S=C(c1ccc(-c2ccccc2Cl)o1)N1CCOCC1,i,i,i,61.3,55.0,i
CCc1nc(SCc2ccccc2C#N)n[nH]1,i,i,i,i,nt,nt
Cc1ccc(OC(=O)c2sc(Cl)nc2C)cc1C,i,i,i,54.3,i,i
CC(=O)Nc1ccc(Nc2c3c4c(cccc4n(C)c2=O)C(=O)c2ccccc2-3)cc1,i,i,i,i,nt,nt
S=c1nc(C2COc3ccccc3O2)[nH][nH]1 (stereo not given),i,i,i,52,71,i
CCc1nnc(NC(=O)C2CCCO2)s1 (stereo not given),i,i,i,i,nt,nt
Cc1csc(NC(=O)c2ccc(COc3ccccc3)o2)n1,i,i,i,i,nt,nt
CC1Sc2ccc(C(=O)NCc3ccccn3)cc2NC1=O (stereo not given),i,i,i,55,33,i
COc1ccc(NC(=S)c2ccc3ccccc3n2)cc1,i,i,i,62,62,i
N#Cc1c(Cl)nc(N/N=C/c2ccccc2)c(Cl)c1Cl,i,i,i,i,nt,nt
Cc1cc(C)c2c(=O)n(CC(=O)N3CCC(N4CCCCC4)CC3)sc2n1,i,i,i,49.3,81.8,i
CC(Oc1ccc2c3c(c(=O)oc2c1)CCCC3)C(=O)NCCN1CCOCC1 (stereo not given),i,11,i,73,i,i
Cc1cc(C(=O)OCC(=O)NC2(C#N)CCCCC2)c(C)o1,i,nt,nt,i,nt,nt
Cc1ccc(NC(=O)Cc2noc3ccccc23)cc1,i,i,i,i,nt,nt
Cc1[nH]c(=S)c(C#N)c2c1CCCC2,i,i,i,50.2,82.9,i
Cn1c(=O)c2c(SCC(=O)Nc3ccccc3F)nc(-c3ccccc3F)nc2n(C)c1=O,i,i,i,i,nt,nt
COC(=O)C1=C(C(=O)OC)SC2(S1)C(C(=O)OC)=C(C(=O)OC)SC1=C2c2cc(C)ccc2NC1(C)C,i,i,i,45,40,i
S=c1[nH]nc(COc2ccccc2)n1/N=C/c1ccco1,i,i,i,58.9,71.4,i
O=C(NN1C(=O)C2CC=C(Cl)CC2C1=O)c1ccncc1 (stereo not given),i,i,i,40.1,40.5,i
SMILES,A3A deaminase,LANA-H2B inh,HDAC3 inh,A3G deaminase,A3G conf,UDG ctr A3G
COc1ccc(-n2sc3ccc(F)cc3c2=O)cc1,i,i,?,67.0,81.0,i
COC(=O)c1sc(NC(=O)CSc2nnnn2C)nc1C,i,i,i,55.8,i,i
CC1CCN(c2ccc(C(=O)O)cc2NS(=O)(=O)c2ccc(Br)cc2)CC1,i,i,i,i,nt,nt
CCOc1ccc(OCCOC(=O)CNC(=O)c2ccc(Cl)cc2Cl)cc1,i,i,i,i,nt,nt
C=C(C)C(=O)Nc1cccc(C2=NOC3(C2)C[C@@H](C(N)=O)N(C(=O)[C@H]2CCC(=O)N2)C3)c1 (stereo not given in full),i,i,i,43,46,i
O=C(N1CCC(n2nc(-c3ccccc3)oc2=O)CC1)C1(c2ccccc2)CC1,i,i,i,i,nt,nt
CCc1n[nH]c(=S)n1/N=C/c1c(O)ccc2ccccc12,i,i,i,52,75,i
CCC(CC)C(=O)c1c[nH]c(C(=O)N2CCN(c3ccc(OC)cc3)CC2)c1,i,i,i,48.5,i,i
Cn1ncc([N+](=O)[O-])c1C(=O)Nc1ccccc1C(=O)O,i,i,i,i,nt,nt
Cc1ccc(-n2c(-c3ccc(Cl)cc3)n[nH]c2=S)c(C)c1,i,i,i,i,nt,nt
CC(=O)NC(=S)NNC(=O)C(c1ccccc1)c1ccccc1,i,i,i,46.1,41.3,i
Cc1nc2cc(C(=O)O)ccc2n1-c1ccccc1,i,i,i,i,nt,nt
CCOC(=O)C1CCCN(C(=O)Cn2sc3nc(C)cc(C)c3c2=O)C1 (stereo not given),i,i,i,50.4,77.7,i
CC1(C)Cc2c(c(N3CCOCC3)nc3sc(C(=O)N4CCCCC4)c(N)c23)CO1,i,nt,nt,47,28,i
CCOC(=O)C1=C(C)N(c2ccccc2)C(=O)/C1=C\c1ccc(O)c(OC)c1,i,i,i,66,i,nt
CC(=O)Cn1cnc2c(sc3nc(C)cc(C)c32)c1=O,i,i,i,i,nt,nt
O=c1c2cc(F)ccc2sn1-c1ccc(F)cc1,i,i,?,72.3,78.0,i
O=C(O)C1CC(c2ccc(F)cc2)=NO1 (stereo not given),i,i,i,73.6,72.9,i
Cc1cc(-c2n[nH]c(=S)n2/N=C/c2cccs2)n[nH]1,i,i,i,60.2,91.8,i
O=S(=O)(Nc1nc2ccccc2nc1N1CCN(CCO)CC1)c1cc(F)ccc1F,i,i,i,i,nt,nt
Cc1ccc(C(=O)n2cnnc2N)cc1C,i,i,?,i,nt,nt
COc1ccc(-c2sc3ccc(-c4ccc5c(c4)OCO5)cc3c2-c2ccc(OC)nc2)cc1,i,i,i,i,nt,nt
O=C(CNc1cc(S(=O)(=O)N2CCOCC2)ccc1N1CCOCC1)Nc1cccc(C(F)(F)F)c1,i,i,i,41,i,nt
CCN(CC)S(=O)(=O)c1cccc(-c2n[nH]c(=S)n2C)c1,i,i,i,46,69,i
O=S(=O)(c1ccc2[nH]ccc2c1)N1CCCCCC1,i,i,i,i,nt,nt
SMILES,A3A deaminase,LANA-H2B inh,HDAC3 inh,A3G deaminase,A3G conf,UDG ctr A3G
S=c1[nH]nc(Nc2ccccc2Cl)s1,i,i,i,45.4,65.8,i
COc1cccc(C(=O)NNC(=O)c2ccc3ccccc3c2O)c1,i,i,i,i,nt,nt
CC(C)(CO)NCc1c(OCc2ccc(Cl)cc2)ccc2ccccc12,i,i,i,i,nt,nt
Cc1ccc(S(=O)(=O)n2nc(OC(=O)c3ccccc3C)cc2N)cc1,i,i,i,i,nt,nt
COc1cc(/C(C)=C/c2ccccc2)c2c(c1)oc1ccccc12,nt,i,i,nt,nt,nt
O=C(NC1=NCCS1)C1CCN(S(=O)(=O)c2ccc(Cl)cc2)CC1,i,nt,i,i,nt,nt
CCOc1ccc(Cc2n[nH]c(=S)n2N)cc1,i,i,i,i,nt,nt
Cc1ccc(C)c(-n2sc3ccc(F)cc3c2=O)c1,i,i,?,55.9,61.2,i
O=C(NC1CCCCCCC1)c1ccccc1O,i,i,i,i,nt,nt
CCN(CC)CCn1c2ccccc2c2n[nH]c(=S)nc21,i,i,i,57.9,78.4,i
COc1cc(/C=C2\C(=O)N(c3ccccc3)N=C2C)ccc1Oc1ccc([N+](=O)[O-])cc1[N+](=O)[O-],nt,i,i,nt,nt,nt
Cc1nn(CC(=O)N2CCC(N3CCCCC3)CC2)c(=O)c2c1sc1ccccc12,i,i,i,i,nt,nt
Cc1cc(=O)n2[nH]c(-c3ccsc3-n3c(C)ccc3C)cc2n1,i,i,i,42.9,43.5,i

# Compound activity from PubChem.
